Data reported in PubChem BioAssay AID651848 (The Scripps Research Institute Molecular Screening Center, 2012).
The list shows a part of the results. Cut-off read from the data, not from the text of the source: active = IC50 below about 10 µM; inactive = the rest.

assay: small-molecule binders of antibody PG9, dose response, biochemical, TR-FRET, HIV-1 gp120 antibody (AID 651848); conditions: TR-FRET PG9 antibody-gp120 binding inhibition

IC50, inactive:
O=C(Oc1ccccc1)Oc1ccc2c(c1)oc(=O)c1ccccc12 25.1 µM
COc1ccc(-c2c(C)nn3c(N4CCC(C(=O)N5CCCCC5)CC4)cc(C)nc23)cc1OC > 67 µM
S=c1[nH]c2ccccc2c2ccccc12 44.6 µM
COC(=O)C1=C(C)N(Cc2ccccc2C(F)(F)F)C(=NCc2ccc(OC)cc2)NC1c1cccc(C(F)(F)F)c1 (configuration not stated) > 67 µM
Cc1cccc(Nc2nc3c(S(=O)(=O)c4ccccc4)nnn3c3ccccc23)c1C > 67 µM
CC1(C)Cc2ccccc2-c2[nH]c(=S)[nH]c(=O)c21 > 67.1 µM
O=C(Nc1nnc(-c2ccccc2F)s1)c1ccccc1F > 67.1 µM
